The supplement of paper PMC6555819

Legend:
Assay in all cases: PBM binding z-score (relative to random genomic background probes); higher = stronger binding; sequences stand for … in GC…GCGATTGACAGCGTAGAATGAAGG
[1] = test system: FXR:RXRa (NR concentration 270 nM, RXRa partner concentration 90 nM)
In short: (§1)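 The probes on custom Agilent 4×180K protein-binding microarrays were double-stranded, with 34-nt variable regions bearing direct-repeat seeds, single-nucleotide variants, half-site ablations and random human genomic background sequences. Incubation lasted 1 h with ligand-free nuclear receptor dimers in PBS pH 7.4, 2% milk, 0.02% Triton X-100, 1 mM DTT, 0.2 mg/mL BSA and 0.4 mg/ml salmon testes DNA. Antibodies against each partner (one per run) detected bound dimers, and fluorescence scans were regression-normalized. Binding z-scores take the random background probes as reference.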

[2] = test system: LXRa:RXRa (NR concentration 270 nM, RXRa partner concentration 90 nM)
In short: as §1

[3] = test system: LXRa homodimer (NR concentration 270 nM)
In short: as §1

[4] = test system: LXRb:RXRa (NR concentration 270 nM, RXRa partner concentration 90 nM)
In short: as §1

[5] = test system: LXRb homodimer (NR concentration 270 nM)
In short: as §1

[6] = test system: PPARa:RXRa (NR concentration 270 nM, RXRa partner concentration 90 nM)
In short: as §1

[7] = test system: PPARg:RXRa (NR concentration 180 nM, RXRa partner concentration 90 nM)
In short: as §1

[8] = test system: PPARg:RXRa 270nM:90nM, anti-RXR (NR concentration 270 nM, RXRa partner concentration 90 nM)
In short: as §1

[9] = test system: PPARg:RXRa 30nM:10nM, anti-RXR (NR concentration 30 nM, RXRa partner concentration 10 nM)
In short: as §1

[10] = test system: PPARg:RXRa 90nM:30nM, anti-RXR (NR concentration 90 nM, RXRa partner concentration 30 nM)
In short: as §1

[11] = test system: PPARg:RXRa DBDmut IVT, anti-RXR (DBD mutation: RXRa K156A/R161A, NR concentration 270 nM, RXRa partner concentration 90 nM)
In short: as §1

[12] = test system: PPARg:RXRa IVT, anti-PPARg (NR concentration 270 nM, RXRa partner concentration 90 nM)
In short: as §1

[13] = test system: PPARg DBDmut:RXRa IVT, anti-PPARg (DBD mutation: PPARg1 K132A/R137A, NR concentration 270 nM, RXRa partner concentration 90 nM)
In short: as §1

[14] = test system: PPARg DBDmut IVT, anti-PPARg (DBD mutation: PPARg1 K132A/R137A, NR concentration 270 nM)
In short: as §1

[15] = test system: PPARg homodimer (NR concentration 180 nM)
In short: as §1

[16] = test system: PXR:RXRa (NR concentration 270 nM, RXRa partner concentration 90 nM)
In short: as §1

[17] = test system: PXR homodimer (NR concentration 270 nM)
In short: as §1

[18] = test system: RARa:RXR (NR concentration 270 nM, RXRa partner concentration 90 nM)
In short: as §1

[19] = test system: RARa homodimer (NR concentration 270 nM)
In short: as §1

[20] = test system: RARb:RXRa (NR concentration 270 nM, RXRa partner concentration 90 nM)
In short: as §1

Sequence	PBM binding z-score [1]	PBM binding z-score [2]	PBM binding z-score [3]	PBM binding z-score [4]	PBM binding z-score [5]	PBM binding z-score [6]	PBM binding z-score [7]	PBM binding z-score [8]	PBM binding z-score [9]	PBM binding z-score [10]	PBM binding z-score [11]	PBM binding z-score [12]	PBM binding z-score [13]	PBM binding z-score [14]	PBM binding z-score [15]	PBM binding z-score [16]	PBM binding z-score [17]	PBM binding z-score [18]	PBM binding z-score [19]	PBM binding z-score [20]
CGAACTAGGCCATTGACAGGACAGTGAATAGTAA	-0.28	-0.21	0.0668	-0.366	-0.825	1.53	2.02	1.77	0.274	0.972	6.87	5.51	1.09	0.545	0.245	-0.291	0.0591	-0.304	-0.0299	0.565
CCTGCTAGGTCATGGTGAGCTAATCTACAGTATG	3.57	2.37	-0.17	1.56	-0.467	3.41	2.55	2.76	0.872	1.78	4.15	3.71	1.17	0.341	0.897	1.14	-0.321	2.29	-0.0406	3.77
TCTTGTAGATCAACAGGAGGTTAAGAACGATCGA	0.185	0.857	0.191	0.748	-0.245	1.36	0.136	1.3	2.75	1.81	1.71	0.594	0.843	0.593	0.264	0.722	-0.175	0.889	0.0224	0.446
AGAATGAGGCTATTAAGATCAGGGAATTGCGGTC	-0.289	-0.438	-0.31	-0.728	-0.68	-0.226	0.441	-0.417	-0.0887	-0.313	0.775	0.484	0.528	-0.351	-0.817	-0.436	-0.252	-0.197	-0.295	0.119
CAAACTAGGTCATGGTCAAAGTCGGTTTGTGCCA	3.73	2.64	0.245	1.94	0.0742	4.74	8.15	6.86	4.7	6.63	8.43	8.57	2.9	1.82	2.21	1.75	-0.231	2.44	0.58	4.01
CCTTACGGGTCACTGACAGGTTAGAGCATTTGGA	5.51	3.9	0.227	3.04	-0.348	5.19	4.35	4.64	1.58	3.02	3.5	3.63	0.322	-0.672	2.02	3.32	-0.369	4.51	0.501	3.95
CGAACTAGGTCAGAACTGGACAGTGAAGGATGAT	0.671	0.375	-0.326	0.262	-0.439	3.26	5.1	4.49	1.77	3.68	6.94	7.08	2.69	3.66	1.37	0.313	-0.282	0.591	-0.224	2.71
CCTTACGGGTCACTACAGGTTATAGCATCGGAGT	4.92	8	2.22	6.14	0.211	4.69	3.41	3.84	1.46	2.62	2.72	3.21	0.858	0.751	1.99	4.52	0.327	4.47	1.02	3.91
ATCTGTAGGTAACCAAGTTCAGTGAATGCCGAAC	0.276	0.775	0.477	0.549	0.153	1.05	0.635	0.922	0.0596	0.358	2.89	2.55	-0.123	0.924	0.414	2.03	1.73	0.813	0.332	1.08
CCAGACAGGTGAGAAGGTAGCTCAGCCTCGATTA	-0.337	-0.342	-0.166	-0.33	-0.763	0.0761	0.0523	0.0588	-0.801	-0.121	0.778	0.189	-0.969	-0.906	0.136	-0.331	-0.00345	-0.134	0.0537	0.327
TCGAGTAGGTTAGTCGGGGCATACAGCCAACATA	0.288	0.232	-0.353	0.458	-0.174	0.913	0.365	0.998	1.25	1.07	2.34	1.89	-0.401	-0.126	-0.0659	0.333	0.0501	0.379	-0.329	0.592
ATCGAAAGGTCGAGGTCAGTATAGAGAAAGGGAA	5.77	4.62	1.15	4.12	1.14	5.3	4.76	5.12	2.04	4.08	0.84	3.1	1.71	1.29	3.42	4.33	1.7	4.81	2.18	5.1
TCTCGTTGGTCAAAGGTCACACACTCGAAATGCG	6.33	5.68	4.45	5.88	2.23	6.57	9.51	8.55	7.87	9.27	2.72	5.29	0.705	2.09	5.26	5.86	2.2	7.31	3.39	5.27
ATCGAAACGTCGAAGGTGAGTATACCCACCCGAA	-0.17	-0.352	-0.345	-0.738	-0.334	-0.193	0.676	-0.0479	0.0501	-0.0142	-0.927	-0.0186	0.59	0.626	-0.242	-0.502	-0.249	-0.42	0.0263	0.237
